Drawing on PubChem BioAssay (EPA / NIEHS), this text covers outcome and AC50 for 27 compounds.

Broadly, the AC50 is the midpoint of the concentration-response curve, whichever way the signal moves.

Activity calls are given as the source filed them. The calls were made as follows: active = hit-call score of the fitted dose curve at least 0.9, where 1 is the maximum; inactive = score below 0.9.

Experiment [1] can be described thus: APR_HepG2_NuclearSize_72hr: Apredica 72-hour HepG2 Assay for Nuclear Size (AID 2282925). The note with it: high-content imaging, actives raise or lower the signal. The gist of the method: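 HepG2; cpd 0.39–200 uM, 10 conc, duplicate; 72 h; DMSO 0.5% v/v; fix 3.7% formaldehyde 30 min RT; Triton permeabilization; Hoechst 2 ug/mL; HCS imaging 20x; nuclear diameter; gain/loss fit vs DMSO.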

The target in experiment [2] is CCAAT/enhancer-binding protein beta (Homo sapiens) (UniProt P17676). In words: ATG_C_EBP_CIS: Attagene CIS-FACTORIAL HepG2 Assay for human CCAAT/Enhancer Binding Protein (C/EBP) beta (AID 2282927). The note with it: HepG2 Attagene cis-factorial transcription factor reporter; actives raise or lower the signal. The gist of the method:
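Endogenous C/EBPb-driven reporter transcripts measured in transfected human HepG2 cells at 24 h via RT-PCR and capillary electrophoresis of labelled fragments. Activity fitted in both directions relative to DMSO baseline.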

A short description of experiment [3]: ATG_CMV_CIS: Attagene CIS-FACTORIAL HepG2 Assay for human CMV (Internal Marker) (AID 2282928).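 Also: endpoint acts as a background internal control marker rather than a target.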 The note with it: HepG2 CMV promoter reporter, transcription factor profiling; actives raise or lower the signal. The gist of the method: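 CMV internal-marker background readout in transiently transfected HepG2 cells bearing cis-regulated reporter units. Reporter mRNA is measured 24 h after dosing by RT-PCR and capillary electrophoresis, with bidirectional fitting against DMSO.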

Experiment [4] in a line: ATG_DR4_LXR_CIS: Attagene CIS-FACTORIAL HepG2 Assay for human Liver X Receptor (LXR), DR4 submotif (AID 2282929). The note with it: HepG2 Attagene DR4 cis-reporter, mRNA transcription; actives raise or lower the signal. The gist of the method:
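The endpoint is DR4-element-driven reporter transcripts after 24 h chemical exposure of transfected HepG2 cells. These were measured via RT-PCR and capillary electrophoresis, and gain or loss of signal was fitted relative to DMSO controls.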

Experiment [5] in a line: ATG_AP_1_CIS: Attagene CIS-FACTORIAL HepG2 Assay for human Activator Protein 1 (AP-1) (AID 2282931). The note with it: HepG2 Attagene cis-factorial AP-1 reporter mRNA; actives raise or lower the signal. The gist of the method: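 Readout is reporter transcript level from endogenous transcription factor activity, quantified by RT-PCR with fluorescent primer extension and capillary electrophoresis. Transiently transfected HepG2 cells, 24 h exposure. Curves fitted both directions versus DMSO.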

Experiment [6] can be described thus: ATG_AP_2_CIS: Attagene CIS-FACTORIAL HepG2 Assay for human Activator Protein 2 (AP-2) (AID 2282932). The note with it: HepG2 AP-2 cis-reporter, Attagene transcription factor profiling; actives raise or lower the signal. The gist of the method:
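HepG2, transient MRTU transfection, cis-regulated reporters; 24 h compound exposure; RNA isolated, RT-PCR, 6-FAM labelling, HpaI digest, CE fluorescence. DMSO = negative control/baseline, bidirectional fit.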

The nature of experiment [7]: ATG_BRE_CIS: Attagene CIS-FACTORIAL HepG2 Assay for human Bone Morphogenetic Protein (BMP) Response Element (BRE) (AID 2282933). Particulars: HepG2 BMP response element reporter, Attagene transcription factor profiling; actives raise or lower the signal. The gist of the method: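 Transient MRTU transfection of human HepG2 liver cells; 24 h compound treatment; total RNA isolated, reverse-transcribed, PCR-amplified, 6-FAM labelled, HpaI-cut, capillary electrophoresis. DMSO = negative control/baseline, bidirectional fit.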

The target of experiment [8] is Aryl hydrocarbon receptor (Homo sapiens) (UniProt P35869). Put plainly: ATG_Ahr_CIS: Attagene CIS-FACTORIAL HepG2 Assay for human Aryl Hydrocarbon Receptor (Ahr) (AID 2282930). The note with it: HepG2 AhR cis-factorial reporter transcription; actives raise or lower the signal. The gist of the method: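 Reporter mRNA levels, quantified by RT-PCR and fluorescent capillary electrophoresis, reflect endogenous AhR transcriptional activity in HepG2 cells carrying transfected cis-promoter reporter constructs. Readout at 24 h post-dose; gain or loss fitted against DMSO baseline.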
Aryl hydrocarbon receptor (Homo sapiens), sequence (P35869 whole entry, looked up): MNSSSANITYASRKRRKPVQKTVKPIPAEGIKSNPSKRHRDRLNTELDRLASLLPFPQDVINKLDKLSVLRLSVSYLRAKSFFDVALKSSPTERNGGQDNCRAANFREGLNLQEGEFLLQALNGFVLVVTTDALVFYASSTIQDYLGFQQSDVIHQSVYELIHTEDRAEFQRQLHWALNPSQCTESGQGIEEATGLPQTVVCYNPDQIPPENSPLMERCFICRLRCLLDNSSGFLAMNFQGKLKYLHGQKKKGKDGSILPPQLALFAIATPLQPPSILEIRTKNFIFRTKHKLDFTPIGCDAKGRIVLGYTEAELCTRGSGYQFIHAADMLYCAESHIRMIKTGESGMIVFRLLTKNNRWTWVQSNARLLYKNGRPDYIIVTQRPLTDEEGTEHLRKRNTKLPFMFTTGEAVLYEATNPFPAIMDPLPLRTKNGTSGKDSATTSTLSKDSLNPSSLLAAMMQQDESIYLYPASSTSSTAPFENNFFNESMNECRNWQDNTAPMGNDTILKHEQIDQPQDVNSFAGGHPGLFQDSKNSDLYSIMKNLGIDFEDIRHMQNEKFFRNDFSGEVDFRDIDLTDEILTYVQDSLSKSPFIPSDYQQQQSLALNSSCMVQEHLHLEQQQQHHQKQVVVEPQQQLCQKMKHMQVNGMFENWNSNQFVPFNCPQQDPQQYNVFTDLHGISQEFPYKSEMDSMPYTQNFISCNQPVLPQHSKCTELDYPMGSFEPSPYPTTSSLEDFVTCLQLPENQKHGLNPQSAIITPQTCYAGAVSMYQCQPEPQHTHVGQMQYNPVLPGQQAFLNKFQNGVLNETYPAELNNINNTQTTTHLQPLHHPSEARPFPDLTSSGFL

In experiment [9] the target is Retinoic acid receptor alpha (Homo sapiens) (UniProt P10276). In words: ATG_DR5_RAR_CIS: Attagene CIS-FACTORIAL HepG2 Assay for human Retinoic Acid Receptor Alpha (RARE), DR5 submotif (AID 2282934).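 As to AC50: reporter responds to endogenous RAR alpha beta and gamma in HepG2 not RARA alone.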 The note with it: HepG2 Attagene cis-factorial RARE DR5 reporter, mRNA; actives raise or lower the signal. The gist of the method:
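Reporter transcripts from a DR5-regulated unit, measured via RT-PCR plus capillary electrophoresis, reflect endogenous RAR activity in transiently transfected human HepG2 liver cells. Exposure lasted 24 h; gain or loss of signal scored against DMSO.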

A short description of experiment [10]: ATG_CRE_CIS: Attagene CIS-FACTORIAL HepG2 Assay for human cAMP Responsive Element (CRE) binding protein 3 (AID 2282926). Particulars: HepG2 CRE cis-reporter, Attagene multiplexed mRNA; actives raise or lower the signal. The gist of the method: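 HepG2 cells transiently transfected with cis-element-driven multiple reporter transcription units; CRE reporter mRNA measured 24 h after dosing by RT-PCR, 6-FAM labelling, HpaI digestion and capillary electrophoresis. Bidirectional fit versus DMSO baseline.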

CCAAT/enhancer-binding protein beta (Homo sapiens), sequence (P17676 whole entry, looked up, the tested form may be a part): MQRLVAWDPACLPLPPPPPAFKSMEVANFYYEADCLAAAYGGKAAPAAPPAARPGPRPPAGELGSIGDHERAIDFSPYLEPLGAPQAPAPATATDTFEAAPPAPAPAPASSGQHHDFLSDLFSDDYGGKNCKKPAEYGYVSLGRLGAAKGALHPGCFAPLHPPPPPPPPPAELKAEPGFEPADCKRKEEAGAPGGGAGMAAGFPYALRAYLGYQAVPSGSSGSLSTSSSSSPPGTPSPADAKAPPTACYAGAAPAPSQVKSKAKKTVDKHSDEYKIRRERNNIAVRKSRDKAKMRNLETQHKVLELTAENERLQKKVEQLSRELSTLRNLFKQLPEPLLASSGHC
Retinoic acid receptor alpha (Homo sapiens), sequence (P10276 whole entry, looked up): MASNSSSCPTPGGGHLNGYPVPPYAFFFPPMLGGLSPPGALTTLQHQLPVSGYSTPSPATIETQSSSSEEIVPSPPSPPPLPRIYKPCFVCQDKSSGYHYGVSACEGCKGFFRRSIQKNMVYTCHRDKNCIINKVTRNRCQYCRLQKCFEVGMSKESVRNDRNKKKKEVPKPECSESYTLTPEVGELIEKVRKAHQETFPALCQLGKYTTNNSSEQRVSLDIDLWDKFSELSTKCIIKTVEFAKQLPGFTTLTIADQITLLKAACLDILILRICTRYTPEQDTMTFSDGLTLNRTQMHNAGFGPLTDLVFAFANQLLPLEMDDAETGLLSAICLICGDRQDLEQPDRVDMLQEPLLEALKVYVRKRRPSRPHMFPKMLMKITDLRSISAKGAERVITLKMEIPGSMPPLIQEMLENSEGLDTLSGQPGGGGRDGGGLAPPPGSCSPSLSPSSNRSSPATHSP

As for `[N-]=[N+]=[N-]`, the result in [1], in experiment [2], in [3], in experiment [4], in [5] and in experiment [6] was inactive. The call in experiment [7] was inactive.
With `O=[N+]([O-])c1ccccc1`, the result in experiment [1], in [2], in experiment [3], in [4], in experiment [8] and in experiment [5] was inactive. The call in [6], in experiment [7] and in experiment [9] was inactive.
`ClC(Cl)(Cl)c1ccccc1`: the outcome in experiment [1], in experiment [10], in experiment [2], in experiment [3], in experiment [4] and in experiment [8] was inactive. The call in experiment [5], in [6] and in [7] was inactive.
For `CCOP(=S)(Oc1ccc([N+](=O)[O-])cc1)c1ccccc1` (stereo not drawn), the compound was classed as inactive in experiment [1], in [10], in [2], in [3], in experiment [8] and in experiment [6]. For the same compound, the call in experiment [9] was inactive. Further, the AC50 in [4] was 28.4 µM (active); in [5] it was 22.1 µM (active); in [7], 62.6 µM (active).
`CCCN(CCC)c1c([N+](=O)[O-])cc(C(C)C)cc1[N+](=O)[O-]`: the compound was called inactive in experiment [1], in experiment [10], in experiment [2], in [8], in experiment [6] and in [9]. The AC50 is 56.2 µM (active) in [3] and 130 µM (active) in experiment [5].
As for `CN(C)C(=O)Cl`, the call in [1], in experiment [10], in experiment [2], in [3], in experiment [5] and in [6] was inactive. The compound was classed as inactive in [7] and in experiment [9].
Take `CCOP(=S)(OCC)SCSCC`: the outcome in experiment [1], in [10], in [2], in [3], in experiment [8] and in [5] was inactive. The result in [6] and in experiment [7] was inactive.
Consider `COCCOCCO`, for which the compound was classed as inactive in [1], in experiment [10], in experiment [2], in experiment [3], in [4] and in experiment [5]. Further, the result in experiment [6], in [7] and in experiment [9] was inactive.
With `ClC1=C(Cl)C2(Cl)C3C(Cl)C(Cl)CC3C1(Cl)C2(Cl)Cl` (stereo not drawn), the compound was classed as inactive in experiment [1], in [10], in [2] and in [6]. For the same compound, the AC50 is 48.8 µM (active) in [3], 18.1 µM (active) in experiment [4], 48.1 µM (active) in experiment [5] and 1.27 µM (active) in experiment [9].
Regarding `CC(Cl)(Cl)C(=O)O`, the compound was called inactive in experiment [1], in experiment [10], in experiment [2], in [3], in experiment [4] and in experiment [8]. The compound was called inactive in [5], in experiment [6] and in [7].
Consider `CCCCC(CC)COC(=O)c1c(Br)c(Br)c(Br)c(Br)c1C(=O)OCC(CC)CCCC` (stereo not drawn), for which the compound was called inactive in experiment [10], in experiment [2], in experiment [3], in experiment [4], in experiment [5] and in experiment [6]. The call in experiment [7] and in [9] was inactive.
As to `CCOP(=S)(OCC)SCSc1ccc(Cl)cc1`, the result in experiment [10], in [2], in [3], in experiment [4], in experiment [8] and in experiment [5] was inactive. In addition, the outcome in [6], in experiment [7] and in experiment [9] was inactive.
As for `CCN(CC)C1CCCCC1`, the result in experiment [10], in [2], in experiment [3], in experiment [4], in experiment [8] and in experiment [5] was inactive. Moreover, the compound was called inactive in experiment [6], in experiment [7] and in experiment [9].
For `CC(C)CBr`, the outcome in experiment [10], in [2], in experiment [3], in [4], in experiment [5] and in experiment [6] was inactive. For the same compound, the compound was called inactive in [7] and in experiment [9].
Take `C/C(=N\NC(=O)Nc1cc(F)cc(F)c1)c1ncccc1C(=O)O`: the compound was called inactive in experiment [10], in experiment [2], in [3], in [4], in [5] and in experiment [6]. Also, in [7], the call was inactive.
`CC(O)C(F)(F)C(F)(F)F` (stereo not drawn): the compound was called inactive in experiment [10], in [2], in experiment [3], in [4], in experiment [5] and in experiment [6]. Moreover, the result in experiment [7] and in experiment [9] was inactive.
Regarding `O=C(CBr)OCc1ccccc1`, the outcome in experiment [10], in [2], in experiment [3], in [4], in [5] and in [6] was inactive. In addition, the compound was classed as inactive in experiment [7] and in [9].
`O=S(=O)(c1ccc(O)cc1)c1ccc(O)cc1`: the call in experiment [10], in experiment [2], in experiment [3], in [4], in experiment [8] and in experiment [5] was inactive. In addition, the call in experiment [6], in [7] and in experiment [9] was inactive.
For `COP(N)(=S)OC`, the compound was called inactive in [10], in experiment [2], in experiment [3], in experiment [4], in [8] and in [5]. The result in experiment [6] and in experiment [9] was inactive.
For `O=C(O)CF`, the call in experiment [10], in experiment [2], in experiment [3], in experiment [8], in experiment [5] and in experiment [6] was inactive. In addition, the call in experiment [7] was inactive.
`Cc1ccc(C(=O)Cl)cc1`: the outcome in experiment [10], in experiment [2], in experiment [3], in experiment [4], in experiment [8] and in experiment [5] was inactive. The compound was called inactive in [6] and in experiment [9].
Take `Cc1ccc2c(c1N)C(=O)c1ccccc1C2=O`: the call in [10], in experiment [2], in experiment [3], in experiment [6], in [7] and in [9] was inactive. Further, the concentration at half-maximal activity (AC50) in [8] was 4.15 µM (active); in experiment [5] it was 150 µM (active).
Take `CCOP(=S)(S)OCC`: the compound was called inactive in experiment [10], in experiment [2], in [3], in [4], in experiment [5] and in [6]. Moreover, the compound was classed as inactive in [9].
With `O=C(O)C(F)(F)OC(F)(F)C(F)(F)OC(F)(F)F`, the result in experiment [10], in [2], in experiment [3], in [4], in experiment [8] and in experiment [5] was inactive. For the same compound, the call in [6] and in [9] was inactive.
In the case of `O=P(OCC(Br)CBr)(OCC(Br)CBr)OCC(Br)CBr` (stereo not drawn), the result in experiment [10], in [2], in experiment [3] and in experiment [9] was inactive. The AC50 in experiment [8] is 19.5 µM (active); in experiment [5] it was 53.9 µM (active); in experiment [6] it was 40.1 µM (active); in [7], 20.6 µM (active).
For the compound `C=CC(=O)OCC(F)(F)C(F)F`, the result in [10], in experiment [2], in experiment [8], in experiment [5], in experiment [6] and in [7] was inactive. Besides, the compound was called inactive in experiment [9]. Besides, the concentration at half-maximal activity (AC50) in experiment [3] was 150 µM (active); in experiment [4] it was 67 µM (active).
For the compound `FC(F)(F)C(F)(C(F)(F)F)C(F)(F)C(F)(F)CC1CO1` (stereo not drawn), the outcome in experiment [10], in [2], in experiment [3], in experiment [4], in experiment [8] and in [5] was inactive. Further, the outcome in experiment [6], in experiment [7] and in experiment [9] was inactive.
